PubChem BioAssay (EPA / NIEHS)
Several values for one entry are separate records, joined by “and”; a condition that tells them apart may be missing. Identical values can stand only once. Records with an inconclusive call do not appear. Activity calls are given as the source filed them. How the source made its calls, unless noted: active means hit-call score of the fitted dose curve at least 0.9, where 1 is the maximum; inconclusive means response in the unintended direction; inactive means score below 0.9.

Columns and labels:
[1] = target: Estrogen receptor beta (Homo sapiens) (UniProt Q92731); test: OT_ER_ERbERb_1440: Odyssey Thera (OT) 24-hour HEK293T Protein-Complementation Assay for Estrogen Receptor-beta/-beta Homodimer (AID 2283380);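 further: fluorescence gain from ER beta LBD homodimer complementation read by laser scanning cytometry; scored as signal increase over DMSO baseline for both agonists and antagonists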
Method in brief: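 HEK293T cells stably expressing human ER-beta LBD (aa 310-547) PCA homodimer pair, dosed 24 h; formaldehyde-fixed, Draq5-stained. Readout: increase in nuclear (agonist) or nuclear plus cytoplasmic (antagonist) fluorescence intensity versus DMSO, gain-of-signal fitting.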

[2] = target: Estrogen receptor (Homo sapiens) (UniProt P03372); test: OT_ERa_GFPERaERE_0480: Odyssey Thera (OT) 8-hour HeLa Transcription Induction Assay for Estrogen Receptor (AID 2283381; active means hit-call score of the fitted dose curve at least 0.9, where 1 is the maximum; inactive means score below 0.9)
Method in brief: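 Fluorescence microscopy with high-content image analysis measures ERE-driven GFP induction in HeLa cells at 8 h post-dose. Increases fitted against DMSO baseline.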

[3] = target: Estrogen receptor (Homo sapiens) (UniProt P03372); test: OT_ERa_GFPERaERE_0120: Odyssey Thera (OT) 2-hour HeLa Transcription Induction Assay for Estrogen Receptor (AID 2283382)
Method in brief: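 Fluorescence-microscopy images of the GFP-ERα/ERE reporter, scored by high-content image algorithms, give the readout. HeLa exposure lasted 2 h, and only signal increase over DMSO was fitted.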

[4] = target: Retinoic acid receptor RXR-alpha (Homo sapiens) (UniProt P19793); test: OT_NURR1_NURR1RXRa_0480: Odyssey Thera (OT) 8-hour HEK293T Protein Complementation Assay for Nurr1/retinoid X receptor (RXR) (AID 2283385)
Method in brief: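 Interaction of Nurr1 with RXRα read as reconstituted reporter fluorescence in a HEK293T fragment-complementation system, 8 h post-treatment; increase over DMSO baseline analysed.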

[5] = target: Retinoic acid receptor RXR-alpha (Homo sapiens) (UniProt P19793); test: OT_NURR1_NURR1RXRa_1440: Odyssey Thera (OT) 24-hour HEK293T Protein Complementation Assay for Nurr1/retinoid X receptor (RXR) (AID 2283386)
Method in brief: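 Gain in fluorescence, fitted relative to DMSO, reflects Nurr1–RXRα association in HEK293T cells after 24 h dosing. Bait and prey are each linked to a reporter-protein fragment that reassembles on interaction.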

[6] = target: Peroxisome proliferator-activated receptor gamma (Homo sapiens) (UniProt P37231); test: OT_PPARg_PPARgSRC1_1440: Odyssey Thera (OT) 24-hour Protein-Complementation Assay for Peroxisome Proliferator-activated Receptor Gamma/ SRC-1 Co-activator (AID 2283388);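 further: nuclear to cytoplasmic ratio of reconstituted Venus YFP fluorescence in fixed imaged cells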
Method in brief: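 Transient HEK293T, YFP fragments 1-158/159-239 (mutant IFP1/IFP2) fused to PPARg/SRC-1; 24 h dosing; fix 4% formaldehyde, Draq5; Opera imaging 488/635 nm; N/C ratio, gain vs DMSO.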

[7] = target: Bile acid receptor (Homo sapiens) (UniProt Q96RI1); test: OT_FXR_FXRSRC1_0480: Odyssey Thera (OT) 8-hour HEK293T Protein-Complementation Assay for Farnesoid X receptor/SRC-1 Co-activator (AID 2283383)
Method in brief: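 Binding of FXR to coactivator SRC-1 was read as fluorescence from a reconstituted split reporter in HEK293T cells, 8 h after chemical addition. Only increases in signal versus DMSO were fit.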

[8] = target: Bile acid receptor (Homo sapiens) (UniProt Q96RI1); test: OT_FXR_FXRSRC1_1440: Odyssey Thera (OT) 24-hour HEK293T Protein-Complementation Assay for Farnesoid X receptor/SRC-1 Co-activator (AID 2283384)
Method in brief: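 Protein-fragment complementation: FXR and SRC-1 fused to reporter fragments that reassemble on interaction, read by fluorescence intensity. Human HEK293T cells measured 24 h post-dose; positive-direction fit versus DMSO.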

[9] = target: Peroxisome proliferator-activated receptor gamma (Homo sapiens) (UniProt P37231); test: OT_PPARg_PPARgSRC1_0480: Odyssey Thera (OT) 8-hour Protein-Complementation Assay for Peroxisome Proliferator-activated Receptor Gamma / SRC-1 Co-activator (AID 2283387);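 further: nuclear to cytoplasmic split Venus YFP fluorescence ratio reporting PPARg SRC-1 interaction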
Method in brief: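 Read-out: 488 nm N/C fluorescence ratio from complemented Venus YFP fragments, ≥350 cells per image, gain-of-signal fitted against DMSO baseline. Fusions of PPARg/SRC-1 with IFP1/IFP2 expressed transiently in HEK293T; compounds applied 8 h.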

[10] = CEETOX_H295R_OHPREG: CeeTox H295R High-throughput Steroidogenesis Assay for OH-Pregnenolone (OHPREG) (AID 2283434; active means hit-call score of the fitted dose curve at least 0.9, where 1 is the maximum; inactive means score below 0.9); settings: actives raise or lower the signal
Method in brief: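 Readout: HPLC-MS/MS of 17alpha-hydroxypregnenolone in medium after 48 h chemical exposure of H295R cells pretreated with forskolin. Values fitted bidirectionally relative to DMSO; chemicals reducing viability to 20–70% were retested after 10-fold dilution.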

[11] = CEETOX_H295R_OHPROG: CeeTox H295R High-throughput Steroidogenesis Assay for OH-Progesterone (OHPROG) (AID 2283435; active means hit-call score of the fitted dose curve at least 0.9, where 1 is the maximum; inactive means score below 0.9;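 on AC50: 17alpha-hydroxyprogesterone secreted into medium measured by HPLC-MS/MS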); settings: actives raise or lower the signal
Method in brief: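 Medium steroid levels read by LC-MS/MS after 48 h chemical treatment (0.1% DMSO) of human adrenal H295R cells that had been forskolin-primed (10 uM, 48 h). Gain or loss fitted against DMSO; MTT cytotoxicity checked per well.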

[12] = CEETOX_H295R_CORTIC: CeeTox H295R High-throughput Steroidogenesis Assay for Corticosterone (CORTIC) (AID 2283437; active means hit-call score of the fitted dose curve at least 0.9, where 1 is the maximum; inactive means score below 0.9;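 further: corticosterone secreted into medium quantified by mass spectrometry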;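 on AC50: human H295R adrenal cells prestimulated with forskolin before chemical exposure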); settings: actives raise or lower the signal
Method in brief: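 Steps: seed H295R, adhere overnight; 10 uM forskolin 48 h; replace with chemical (0.1% DMSO) 48 h; extract medium with MTBE; quantify corticosterone by HPLC-MS/MS; score bidirectionally vs DMSO.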

[13] = CEETOX_H295R_CORTISOL: CeeTox H295R High-throughput Steroidogenesis Assay for Cortisol (AID 2283438; active means hit-call score of the fitted dose curve at least 0.9, where 1 is the maximum; inactive means score below 0.9;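 further: cortisol secreted into medium quantified by LC-MS/MS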); settings: actives raise or lower the signal
Method in brief: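 Cortisol measured by HPLC-MS/MS after MTBE extraction of medium from H295R cells exposed 48 h to chemical (0.1% DMSO), following 48 h prestimulation with 10 uM forskolin. Viability assessed by MTT in the same wells.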

[14] = CEETOX_H295R_DOC: CeeTox H295R High-throughput Steroidogenesis Assay for DOC (AID 2283439; active means hit-call score of the fitted dose curve at least 0.9, where 1 is the maximum; inactive means score below 0.9); settings: actives raise or lower the signal
Method in brief: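 11-Deoxycorticosterone quantified in medium by MTBE extraction and HPLC-MS/MS after 48 h chemical exposure (0.1% DMSO) of forskolin-primed (10 uM, 48 h) H295R cells. Same-well MTT viability; data fitted bidirectionally against DMSO.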

Measured: AC50

Chain of Bile acid receptor (Homo sapiens) (Q96RI1 whole entry, looked up, the tested form may be a part): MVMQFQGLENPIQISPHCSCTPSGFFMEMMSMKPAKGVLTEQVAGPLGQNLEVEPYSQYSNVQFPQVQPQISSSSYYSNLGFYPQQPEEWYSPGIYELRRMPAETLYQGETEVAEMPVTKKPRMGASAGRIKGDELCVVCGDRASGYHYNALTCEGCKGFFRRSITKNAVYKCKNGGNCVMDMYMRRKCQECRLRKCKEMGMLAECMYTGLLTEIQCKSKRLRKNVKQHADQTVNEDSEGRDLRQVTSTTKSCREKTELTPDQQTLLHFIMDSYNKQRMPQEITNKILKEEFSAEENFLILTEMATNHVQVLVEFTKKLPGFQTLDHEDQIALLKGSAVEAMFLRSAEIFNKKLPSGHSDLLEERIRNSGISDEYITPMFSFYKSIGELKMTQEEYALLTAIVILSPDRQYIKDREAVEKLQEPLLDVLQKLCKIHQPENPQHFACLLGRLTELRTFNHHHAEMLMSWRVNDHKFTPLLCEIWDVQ
Chain of Estrogen receptor beta (Homo sapiens) (Q92731 whole entry, looked up, the tested form may be a part): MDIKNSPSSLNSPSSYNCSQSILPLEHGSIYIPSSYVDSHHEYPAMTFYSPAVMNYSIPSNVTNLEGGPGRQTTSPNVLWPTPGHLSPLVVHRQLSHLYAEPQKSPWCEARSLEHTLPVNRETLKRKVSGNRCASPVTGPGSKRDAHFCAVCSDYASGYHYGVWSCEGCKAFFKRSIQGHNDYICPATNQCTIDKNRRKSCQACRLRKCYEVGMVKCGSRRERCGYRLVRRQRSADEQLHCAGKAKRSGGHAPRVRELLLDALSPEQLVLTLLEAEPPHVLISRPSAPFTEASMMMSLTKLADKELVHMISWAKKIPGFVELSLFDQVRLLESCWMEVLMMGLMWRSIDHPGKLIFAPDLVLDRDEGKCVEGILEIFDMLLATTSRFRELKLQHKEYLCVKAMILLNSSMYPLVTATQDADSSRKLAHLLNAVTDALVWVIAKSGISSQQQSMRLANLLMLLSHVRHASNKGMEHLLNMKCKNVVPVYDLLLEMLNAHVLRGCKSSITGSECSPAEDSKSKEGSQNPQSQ
Chain of Estrogen receptor (Homo sapiens) (P03372 whole entry, looked up): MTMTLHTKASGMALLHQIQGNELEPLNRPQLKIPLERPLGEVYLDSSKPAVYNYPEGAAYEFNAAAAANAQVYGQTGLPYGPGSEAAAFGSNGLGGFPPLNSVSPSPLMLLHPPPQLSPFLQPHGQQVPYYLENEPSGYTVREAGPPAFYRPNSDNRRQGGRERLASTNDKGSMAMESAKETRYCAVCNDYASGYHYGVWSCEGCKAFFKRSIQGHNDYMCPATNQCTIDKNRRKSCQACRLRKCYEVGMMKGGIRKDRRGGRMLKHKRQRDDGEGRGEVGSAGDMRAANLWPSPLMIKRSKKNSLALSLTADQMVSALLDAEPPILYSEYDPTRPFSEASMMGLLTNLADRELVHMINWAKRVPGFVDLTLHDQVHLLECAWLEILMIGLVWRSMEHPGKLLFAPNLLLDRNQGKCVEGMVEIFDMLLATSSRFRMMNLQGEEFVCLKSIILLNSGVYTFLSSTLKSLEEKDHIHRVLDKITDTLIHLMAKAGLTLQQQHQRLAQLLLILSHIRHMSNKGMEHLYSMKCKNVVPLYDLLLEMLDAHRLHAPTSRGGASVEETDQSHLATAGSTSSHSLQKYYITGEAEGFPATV
Chain of Retinoic acid receptor RXR-alpha (Homo sapiens) (P19793 whole entry, looked up, the tested form may be a part): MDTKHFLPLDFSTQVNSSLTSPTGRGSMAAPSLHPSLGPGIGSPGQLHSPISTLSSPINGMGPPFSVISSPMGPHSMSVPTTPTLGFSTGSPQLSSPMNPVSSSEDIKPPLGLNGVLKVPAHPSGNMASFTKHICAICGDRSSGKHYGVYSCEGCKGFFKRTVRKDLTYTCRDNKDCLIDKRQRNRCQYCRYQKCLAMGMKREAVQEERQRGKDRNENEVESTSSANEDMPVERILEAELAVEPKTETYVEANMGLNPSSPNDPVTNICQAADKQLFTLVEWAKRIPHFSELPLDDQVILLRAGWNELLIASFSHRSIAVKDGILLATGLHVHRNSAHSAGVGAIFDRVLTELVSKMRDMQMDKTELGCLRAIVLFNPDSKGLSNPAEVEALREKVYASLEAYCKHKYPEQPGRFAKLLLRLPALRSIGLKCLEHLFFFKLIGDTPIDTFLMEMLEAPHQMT
Chain of Peroxisome proliferator-activated receptor gamma (Homo sapiens) (P37231 whole entry, looked up, the tested form may be a part): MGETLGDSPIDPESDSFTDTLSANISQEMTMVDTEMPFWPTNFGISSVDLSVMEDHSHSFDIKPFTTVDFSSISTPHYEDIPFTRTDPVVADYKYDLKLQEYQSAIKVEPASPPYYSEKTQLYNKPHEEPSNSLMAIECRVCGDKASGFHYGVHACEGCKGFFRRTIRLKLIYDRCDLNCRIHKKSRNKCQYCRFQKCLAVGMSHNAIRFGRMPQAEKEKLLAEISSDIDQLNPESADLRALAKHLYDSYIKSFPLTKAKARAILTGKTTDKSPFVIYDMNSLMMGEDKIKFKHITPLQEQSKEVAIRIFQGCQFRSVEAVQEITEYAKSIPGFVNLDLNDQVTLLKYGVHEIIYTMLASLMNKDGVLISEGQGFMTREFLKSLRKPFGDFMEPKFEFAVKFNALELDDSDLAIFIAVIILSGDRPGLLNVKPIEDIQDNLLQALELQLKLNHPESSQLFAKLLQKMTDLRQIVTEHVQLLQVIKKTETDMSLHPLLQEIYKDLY

NC1CCCCC1
inactive: [1] | [2] | [3] | [4] | [5] | [6]

CCCCCCC(C=O)=Cc1ccccc1
active: [7] 50 µM | [4] 73.4 µM
inactive: [1] | [8] | [5] | [9] | [6]

CC(=O)OCC(COC(C)=O)OC(C)=O
inactive: [1] | [5] | [6]

NC=O
inactive: [1] | [9] | [6]

CC(=O)CC(c1ccccc1)c1c(O)c2ccccc2oc1=O (stereo not drawn)
inactive: [4] | [5]

CC(N)=O
inactive: [1] | [5] | [9] | [6]

CO[C@@H]1COCC[C@@H]1N[C@@H]1CC[C@@](C(=O)N2CCc3ncc(C(F)(F)F)cc3C2)(C(C)C)C1
inactive: [1] | [4] | [9] | [6]

COC(=O)CCC(=O)OC
inactive: [2] | [3] | [7] | [8] | [4] | [5] | [6]

CC(C)(O)c1ccc(CNC(=O)c2cccnc2Oc2ccc(F)cc2)cc1
active: [13] 64.9 µM
inactive: [1] | [10] | [11] | [12] | [14]

CC(=O)O[C@]1(C(C)=O)CC[C@H]2[C@@H]3C=C(Cl)C4=CC(=O)[C@@H]5C[C@@H]5[C@]4(C)[C@H]3CC[C@@]21C
active: [4] 28 µM | [5] 82.6 µM | [10] 2.37 µM | [11] 3.63 µM
inactive: [1] | [9] | [6]

CCCC(=O)O
inactive: [4] | [5] | [6]

C/C=C/C=C/C(=O)O
inactive: [1] | [5] | [9] | [6]

C/C=C/c1ccc(OC)cc1
inactive: [1] | [4] | [6]

O=C(O)c1[nH]n(-c2ccc(S(=O)(=O)O)cc2)c(=O)c1N=Nc1ccc(S(=O)(=O)O)cc1
inactive: [2] | [3] | [8] | [4] | [5] | [6]

c1ccc2occc2c1
inactive: [2] | [3] | [8] | [4] | [9] | [6]

CCCC[C@H]1CN(CC2CCOCC2)C(=O)OC12CCN(C1(C)CCN(C(=O)c3c(C)ncnc3C)CC1)CC2
inactive: [5] | [9] | [6]

Cn1cnc2c1c(=O)[nH]c(=O)n2C
inactive: [7] | [8] | [4] | [5] | [9] | [6]

Cc1occc(=O)c1O
inactive: [5] | [6]

CC(C)c1cccc(C(C)C)c1
inactive: [2] | [3] | [7] | [4] | [5] | [6]

N[C@@H](Cc1c[nH]c2ccccc12)C(=O)O
inactive: [1] | [4] | [5] | [6]

CC(=O)S[C@H](C(=O)N[C@H]1Cc2ccccc2[C@H]2CCC[C@@H](C(=O)O)N2C1=O)C(C)C
inactive: [7] | [4] | [5] | [6]

O=C1O[C@H]([C@H](O)CO)C(O)=C1O
inactive: [1] | [4] | [5] | [9] | [6]

Nc1nc(Cl)nc2c1ncn2[C@H]1C[C@H](O)[C@@H](CO)O1
inactive: [11] | [13]
active: [7] 15.2 µM | [8] 21.1 µM | [4] 50 µM and 41.2 µM | [5] 46.7 µM and 44.1 µM | [10] 6.46 µM | [12] 5.64 µM | [14] 0.201 µM

O=C1c2c(O)cccc2Cc2cccc(O)c21
active: [11] 66.3 µM
inactive: [7] | [8] | [4] | [5] | [6] | [10] | [12] | [13] | [14]

O=C1NC(=O)C(c2ccccc2)(c2ccccc2)N1
inactive: [4] | [5] | [9] | [6] | [10] | [14]
active: [12] 10.4 µM | [13] 26.6 µM

COC(=O)CCCC(=O)OC
inactive: [8] | [4] | [5]

CCCCOC(=O)CCCCC(=O)OCCCC
inactive: [1] | [5] | [6]

Oc1ccccc1O
active: [1] 31 µM | [5] 16 µM and 23.7 µM
inactive: [4] | [6] | [10] | [11] | [12] | [14]

O=NO
inactive: [5] | [6]

CC(C)COC(=O)CCCCC(=O)OCC(C)C
inactive: [7] | [8] | [4] | [5] | [9] | [6]

CN(C)CCCN1c2ccccc2Sc2ccc(Cl)cc21
inactive: [1] | [9] | [6]
